# Laboratory results reported in the supplement of paper PMC10127200.
# Counter-ions that a name gives are not always drawn.
# Key:
# Assay in all cases: Euclidean distance of Cell Painting phenotypic profile (signed KS, 77 features) to DMSO centroid (dimensionless distance); higher = stronger phenotypic change vs DMSO (phenoactivity)
# Details in all cases: 48 h; 5 or 10 uM (library dependent)
# 786-O = test system: 786-O
# Method in brief: (§1)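 Five cancer lines and a healthy fibroblast line received library compounds at 10 or 5 uM (library-dependent, 0.1% DMSO final) for 48 h. Stained cells were imaged confocally at 20X (9 fields/well). Harmony extracted 77 features, each scored as a signed Kolmogorov-Smirnov statistic against same-plate vehicle wells. Profiles were plate-position corrected, correlation-weighted and replicate-averaged at the top dose. Phenoactivity is the Euclidean distance from each profile to the median vehicle profile.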
# A549 = test system: A549
# Method in brief: as §1
# DU145 = test system: DU145
# Method in brief: as §1
# FB = test system: FB
# Method in brief: as §1
# HEPG2 = test system: HEPG2
# Method in brief: as §1
# OVCAR4 = test system: OVCAR4
# Method in brief: as §1
Compound,Euclidean distance (786-O),Euclidean distance (A549),Euclidean distance (DU145),Euclidean distance (FB),Euclidean distance (HEPG2),Euclidean distance (OVCAR4)
Clc1ccc(C(OCCN2CCCCC2)c2ccccc2)cc1 (stereo not drawn) [Cloperastine hydrochloride],0.838,1.16,1.16,0.914,1.43,1.16
CC(C)N(CCNC(=O)CN1CCCC1=O)C(C)C [Pramiracetam],1.35,1.08,0.543,0.932,0.534,0.853
COc1ccc2c(c1)[nH]c1c(C)nccc12 [Harmine hydrochloride],1.41,1.17,1.13,1.58,1.06,1.25
N#Cc1ccc(N2CCC[C@@H]2[C@@H](O)C(F)(F)F)cc1C(F)(F)F [Ligandrol (LGD-4033. VK-5211)],1.52,1.1,0.95,1.1,0.87,1.15
C[N+]12CCC(CC1)C(OC(=O)C(O)(c1ccccc1)c1ccccc1)C2 (stereo not drawn) [Clidinium Bromide],0.785,0.788,0.87,0.845,0.445,0.671
C=CN1CCCC1=O.II [Povidone iodine],0.772,0.725,0.784,1.19,1.94,1.05
CCC(=O)CCCCC[C@@H]1NC(=O)[C@H]2CCCCN2C(=O)[C@H]([C@@H](C)CC)NC(=O)[C@H](Cc2cn(OC)c3ccccc23)NC1=O [Apicidin],3.74,3.31,1.07,2.16,1.52,1.84
CC(C)[N+](C)(CCC(C(N)=O)(c1ccccc1)c1ccccc1)C(C)C [Isopropamide Iodide],1.26,0.953,1.08,1.25,0.717,1.23
CC1(C)CC(O)CC(C)(C)N1[O] [Tempol],0.822,0.85,1.18,1.49,0.827,0.934
O=C1CC[C@@]2(O)[C@H]3Cc4ccc(O)c5c4[C@@]2(CCN3CC2CC2)[C@H]1O5 [Naltrexone HCl],1.26,0.818,0.868,0.982,1.84,1.99
COc1cc(-n2c(=S)[nH]c3ccccc3c2=O)c(Cl)cc1Cl [Mdivi-1],1.11,1.02,0.97,1.3,0.841,0.792
CC(=O)NC1CCSC1=O (stereo not drawn) [Citiolone],1.19,0.873,0.825,1.06,0.461,1.71
CO[C@H]1CC[C@@H](O[C@H]2C[C@H]([C@]3(C)CC[C@]4(C[C@H](O)[C@@H](C)[C@@H]([C@@H](C)/C=C(\C)C(=O)[C@H](C)C[C@H](C)C(=O)O)O4)O3)O[C@]3(O[C@@H]([C@H]4O[C@@](O)(CO)[C@H](C)C[C@@H]4C)C[C@@H]3C)[C@@H]2C)O[C@@H]1C [Nanchangmycin],3.94,1.41,2.28,4.66,3.85,1.11
CN1CCC(c2c[nH]c3ccc(O)cc23)CC1,0.692,0.484,1.17,0.749,2.09,0.873
CC(C)C(Br)C(=O)NC(N)=O (stereo not drawn) [Bromisoval],1.54,0.435,2.15,0.988,0.659,0.646
CCCCCCC(=O)O[C@H]1CC[C@H]2[C@@H]3CCC4=CC(=O)CC[C@]4(C)[C@H]3CC[C@]12C [Testosterone Enanthate],0.918,0.756,0.828,0.666,0.553,1.49
C[C@](O)(COc1ccc(C#N)cc1)C(=O)Nc1ccc(C#N)c(C(F)(F)F)c1,1.54,1.28,0.792,1.72,1.24,1.74
C[C@]12CC[C@H](O)CC1=CC[C@@H]1[C@@H]2CC[C@]2(C)C(=O)CC[C@@H]12 [Dehydroepiandrosterone (DHEA)],0.908,0.827,1.46,1.11,1.12,1.16
C=C(C)[C@@H]1[C@H]2OC(=O)[C@@H]1[C@]1(O)C[C@H]3O[C@]34C(=O)O[C@H]2[C@]14C [Picrotoxinin],1.37,1.86,0.846,0.954,0.815,1.26
NC(=O)CN1CCCC1=O [Piracetam],1.42,0.813,0.735,1.08,0.792,1.01
C[C@]12CC[C@H](O)C[C@H]1CC[C@@H]1[C@@H]2C[C@@H](O)[C@]2(C)[C@@H](C3=CC(=O)OC3)CC[C@]12O [Digoxigenin],6.59,5.09,7.21,3.92,3.09,5.51
O=[N+]([O-])O[C@@H]1CO[C@H]2[C@@H]1OC[C@@H]2O [Isosorbide Mononitrate],1.15,1.13,0.879,0.9,0.868,0.962
CCN(CC)C(=O)c1ccc(C2=CC3(CCNCC3)Oc3cccc(O)c32)cc1,0.588,1.87,0.833,0.776,1.75,0.973
COc1cc2c(cc1OC)C1CC(=O)C(CC(C)C)CN1CC2 (stereo not drawn) [Tetrabenazine (Xenazine)],0.961,1.86,0.948,1.12,1.74,1.45

Compound,Euclidean distance (786-O),Euclidean distance (A549),Euclidean distance (DU145),Euclidean distance (FB),Euclidean distance (HEPG2),Euclidean distance (OVCAR4)
CN1[C@H]2C[C@H](OC(=O)[C@H](CO)c3ccccc3)C[C@@H]1[C@@H](O)C2 [Anisodamine Hydrobromide],0.645,0.397,2.62,1.12,0.513,0.688
O=C1C=C2C=C[C@@H]3C[C@@]2(O1)[C@H]1CCCCN31 [Securinine],0.99,1.25,1.42,1.78,1.08,1.74
Cc1sc2c(c1C)C(c1ccc(Cl)cc1)=N[C@@H](CC(=O)Nc1ccc(O)cc1)c1nnc(C)n1-2,2.95,2.08,2.15,4.11,1.91,1.77
"CN1CCc2cc3c(cc2C1C1OC(=O)c2c1ccc1c2OCO1)OCO3 (single isomer, unassigned; (+)) [(+)-Bicuculline]",1.27,0.94,0.878,0.836,0.778,1.48
CN(C)C(=O)Oc1ccc[n+](C)c1 [Pyridostigmine Bromide],0.816,0.961,0.672,0.846,0.726,0.777
C[C@H]1O[C@H](O[C@H]2[C@H](O)[C@@H](O)[C@@H](O)[C@H](O)[C@@H]2O)[C@@H](N)C[C@@H]1NC(=N)C(=O)O [Kasugamycin hydrochloride],1.08,0.816,0.855,1.2,0.528,0.934
CN1[C@@H]2CC[C@H]1C[C@@H](OC(=O)C(CO)c1ccccc1)C2 (stereo partly drawn) [Atropine],0.688,1.55,1.19,1,2.2,1.89
COc1cc2c(c(OC)c1OC)-c1ccc(OC)c(=O)cc1[C@@H](NC(C)=O)CC2 [Colchicine],3.12,3.04,4.54,2.88,3.8,3.18
CCN(CC)CCOC(=O)C(O)(c1ccccc1)c1ccccc1 [Benactyzine hydrochloride],1.27,0.786,1.33,0.83,0.592,1.71
CCC1=C[C@H]2CN3CCc4c([nH]c5ccccc45)[C@](C(=O)OC)(C2)[C@H]13 [Catharanthine],1.45,1.4,0.692,1.02,0.581,1.41
CC(=O)Nc1ccc(OC[C@](C)(O)C(=O)Nc2ccc([N+](=O)[O-])c(C(F)(F)F)c2)cc1 [Andarine],1.46,1.78,0.858,0.758,0.703,1
CC(C)[C@]12O[C@H]1[C@@H]1O[C@]13[C@]1(O[C@H]1C[C@H]1C4=C(CC[C@@]13C)C(=O)OC4)[C@@H]2O [Triptolide (PG490)],3.96,3.27,3.16,4.12,2.73,3.81
CC(=O)O[C@H]1CC[C@H]2[C@@H]3CCC4=CC(=O)CCC4=C3C=C[C@]12C [Trenbolone acetate],0.864,0.493,1.04,0.72,1.19,0.778
CN(C)C(=O)Oc1cc(OC(=O)N(C)C)cc(C(O)CNC(C)(C)C)c1 (stereo not drawn) [Bambuterol HCl],0.701,0.719,1.13,1.12,0.521,1.48
CC1(C)S[C@@H]2[C@H](N)C(=O)N2[C@H]1C(=O)O [6-Aminopenicillanic acid],1.51,0.648,1.01,0.903,0.75,1.5
OC(c1ccccc1)(c1ccccc1)C1CCNCC1 [Azacyclonol],2.95,2.91,3.75,3.06,2.31,3.18
CC(=O)OCC1=C(C(=O)O)N2C(=O)[C@@H](N)[C@H]2SC1 [7-Aminocephalosporanic acid],1.45,0.819,1.16,1,0.55,0.832
Cc1ccc(-n2nccn2)c(C(=O)N2CCN(c3nc4cc(Cl)ccc4o3)CC[C@H]2C)c1 [Suvorexant (MK-4305)],0.574,1.02,0.945,0.9,2.25,0.979
NCC1(CC(=O)O)CCCCC1 [Gabapentin HCl],0.807,0.703,0.806,0.665,0.483,0.892
O=[N+]([O-])c1ncc[nH]1 [Azomycin],1.03,1.17,1.36,1.09,1.54,0.81
COc1cc([C@@H]2c3cc4c(cc3[C@H](O)[C@H]3COC(=O)[C@@H]23)OCO4)cc(OC)c1OC [Picropodophyllin (PPP)],3.35,2.64,4.34,2.74,3.95,3.14
C[C@H]1CNCCc2ccc(Cl)cc21 [Lorcaserin HCl],1.56,0.972,1.3,0.956,1.2,0.917
CCC1(C)CC(=O)NC(=O)C1 [Bemegride],0.845,0.616,0.948,0.603,0.381,0.793
CC(CCc1ccccc1)NC(C)C(O)c1ccc(O)cc1 (stereo not drawn) [Nylidrin Hydrochloride],1.45,1.2,1.38,1.11,1.29,1.34
